Pf growth 96h: P. falciparum growth inhibition at 96 hour, primary screen for plastid delayed-death inhibitors. P. falciparum luciferase reporter growth, 96 h. Potency, µM (doses to about 28.7 µM), inactives show at the top dose activity change, negative = inhibition, usual class: inhibitors. 320,000 compounds, 6.9% hits; also: potency is read from the fitted curve at half-maximal effect
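Two-generation exposure (96 h) targets delayed-death phenotype. Reporter parasites carrying integrated firefly luciferase, in red cells at 2% hematocrit and 0.05% parasitemia final, kept at 37 C, 5% CO2; luminescence loss indicates inhibition.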
HCV inh: inhibitors of hepatitis C virus infection; Huh7.5.1 HCVcc-Cre infection, luciferase reporter, 44 h; Potency, µM (doses to about 41.8 µM), for the others: at the top dose activity change, negative = inhibition, actives largely listed as inhibitors; 340,000 compounds, 3.4% hits; also: potency is read from the fitted curve at half-maximal effect
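Cells seeded at 1,000/well and cultured 4 h, then compounds added followed by HCVcc-Cre virus (~0.5 moi). After 44 h further culture, luciferase substrate was added, plates held 15 min at room temperature, and luminescence read for 15 sec.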
Pf growth 48h: inhibits P. falciparum growth in the first generation, 48 h; P. falciparum luciferase growth in erythrocytes, 48 h; Potency, µM (highest dose often 28.7 µM), for inactives: at the highest dose activity change, negative = inhibition, actives largely listed as inhibitors; 310,000 compounds, 5.9% hits; AID 504832; also: potency is read from the fitted curve at half-maximal effect
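Luciferase-expressing P. falciparum in infected erythrocytes (2% hematocrit, 0.1% parasitemia final) in RPMI 1640/0.5% Albumax were exposed to compound for 48 hours at 37 C, 5% CO2; growth read as luminescence.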
Marburg entry inh: inhibitors of Marburg virus binding or cell entry. Marburg virus pseudotyped entry inhibition, cell reporter. Potency, µM (series often up to 37.8 µM), inactives show at the top dose activity change, negative = inhibition, actives largely listed as inhibitors. 300,000 compounds, 1.8% hits. AID 540276; calls by dose curve; tested in HEK293 cells; also: potency is read from the fitted curve at half-maximal effect
Lassa entry inh: Lassa virus entry inhibition; Lassa virus pseudotype entry inhibition, cell reporter; Potency, µM (top dose mostly 37.9 µM), for inactives: at the top dose activity change, negative = inhibition, usual class: inhibitors; 300,000 compounds, 1.2% hits; calls by dose curve; tested in HEK293 cells; also: potency is read from the fitted curve at half-maximal effect; nearly all actives have a fitted effect of over 50% in size
HCMV inh: human cytomegalovirus inhibition. HFF cells, HCMV-luciferase reporter, 72 h; active compounds read low. activity change, negative = inhibition, % at 57.5 µM. 410,000 compounds, 4.5% hits; in the data active = activity change below about -60%; inconclusive = no clear call, values can overlap the other calls; inactive = above about -39%
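Human foreskin fibroblasts infected with luciferase-reporter HCMV at MOI 1 PFU/cell, compounds at two doses. Luciferase measured 72 h post infection; normalized to buffer-only basal and Salinomycin (10uM) controls.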
Active calls of the source: *; ? = inconclusive; / = no result given; [ ] = dose if it differs, or a comment. The list is not random: actives were taken first. Their share in the collection is about 14%. Unless noted, calls follow the shape of the dose curve; as a rule, active = well fitted inhibition curve with a large enough effect; inconclusive = small, poorly fitted or top-dose-only effect, or another doubt; inactive = no such curve, though single readings can be large or run the other way. % is scaled to controls: 0 for no effect and ±100 for the full control effect.

SMILES | Pf growth 96h | HCV inh | Pf growth 48h | Marburg entry inh | Lassa entry inh | HCMV inh
COc1ccc(-c2nnc(SCC(=O)N(Cc3ccccc3)C(C)(C)C)o2)cc1OC | / | ? | 11.7µM* | ? | ? | -95.1*
Oc1[nH]c2ccccc2c1N=Nc1ccc(C(F)(F)F)cn1 | 112.6% | -0.6% | 68.8% | ? | 0.4% | 32.0
COc1ccc(CN(C)CC(O)COC(c2ccc(OC)cc2)c2ccc(OC)cc2)cc1 (configuration not stated) | ? | ? | 13.1µM* | ? | ? | 12.0
O=C(CC1C(=O)NCCN1CCCc1ccccc1)NCCc1ccccc1Cl (configuration not stated) | ? | -13.1% | 13.1µM* | / | / | -39.7
COc1ccc(Cn2c(SCc3cc(C)ccc3C)nc3cc(OC)c(OC)cc3c2=N)cc1 | ? | 2.82µM* | 1.65µM* | 4.61µM* | 6.51µM* | -23.2
CCCN(CCC)CC(O)Cn1c2ccccc2c2ccccc21 (configuration not stated) | ? | ? | ? | 7.08µM* | -9.4%[46.1 µM] | -29.0
CC(C)(C)C1CCc2c(sc(N)c2C(N)=O)C1 (configuration not stated) | 1.6% | -20.3% | ? | ? | -23.1% | /
Cc1ccc(C)c(N2CCN(c3ccc4cc(S(=O)(=O)N5CCCCC5)ccc4n3)CC2)c1 | 9.28µM* | 21.9% | 0.7% | / | / | -19.8
COc1ccc(/C=C/C(=O)c2ccc3c(c2)OCO3)cc1OC | -1.9% | 3.7% | 16.5% | ? | 3.9% | ?
Cc1nc2nc(C)c(CCC(=O)NCc3ccc4c(c3)OCO4)c(C)n2n1 | 81.8% | 25.1% | -16.5% | 1.1% | -8.2% | 12.7
Clc1cccc(-c2nnc3sc(-c4ccc5c(c4)OCO5)nn23)c1 | ? | / | 18.6% | 1.3% | / | /
Cc1ccc(C)c(NC(=O)CSc2nccn2-c2cccc(C)c2C)c1 | / | / | / | / | ? | 11.9
Cc1ccc(C)c(N(C(=O)Cn2nnc3ccccc32)C(C(=O)NC(C)(C)C)c2ccsc2)c1 (configuration not stated) | ? | ? | ? | 2.1% | -2.3% | -77.7*
O=S1(=O)CCC(N(N=Cc2ccco2)c2ccccc2)C1 (configuration not stated) | / | / | / | / | / | -25.0
O=C(Nc1cc(S(=O)(=O)N2CCOCC2)ccc1Cl)c1cc2ccccc2o1 | ? | ? | ? | -18.6% | -16.1% | -0.6
CCOc1cccc(C=NNc2nc(=O)cc(C(=O)OC)s2)c1O | / | / | / | / | / | -26.6
CC(C)C(c1nnnn1Cc1ccc(F)cc1)N1CCN(C2CCCC2)CC1 (configuration not stated) | 27.6% | -20.5% | -27.5% | 3.4%[46.1 µM] | ? | -10.1
COc1ccccc1Nc1nc2ccc(Cl)cc2nc1-n1nc(C)cc1C | / | / | / | 9.7%[46.1 µM] | 10.4%[46.1 µM] | 26.8
COc1ccc2[nH]cc(CCNC(=O)Cc3c(F)cccc3Cl)c2c1 | ? | ? | ? | -2.2% | -15.4% | -16.4
CCOC(=O)Cn1nc(-c2ccc(C)cc2)ccc1=O | / | 19.1% | 9.7% | 14.7% | 1.8% | 29.6
CC(C)c1ccc(OCc2cccc(C(=O)N/N=C/c3cccnc3)c2)cc1 | 129.5% | ? | 277.7% | 1.41µM* | ? | 171.4
COc1ccc(-c2coc3c(C(=O)N4CCN(C)CC4)cccc23)c(C)c1 | / | / | / | / | / | -27.9
CCSc1nnc(NC(=O)c2nc(S(=O)(=O)Cc3ccc(F)cc3)ncc2Cl)s1 | -24.7% | ? | 17.7% | 2.5%[46.1 µM] | ? | -102.3*
COc1ccc(-c2nc(N=Nc3ccc(O)cc3)n[nH]2)cc1 | ? | -3.2% | 24.5% | 2.9% | -2.3% | 17.4
CCOc1ccc(CN(C)CC(O)COC(c2ccc(OC)cc2)c2ccc(OC)cc2)cc1 (configuration not stated) | 10.4µM* | 11.2µM* | 10.4µM* | ? | ? | -6.6
SMILES | Pf growth 96h | HCV inh | Pf growth 48h | Marburg entry inh | Lassa entry inh | HCMV inh
Cc1ccc(NC2=NC(c3ccc(C)cc3)n3c(nc(C)cc3=O)N2)cc1 (configuration not stated) | 11.7µM* | -7.0% | ? | -29.5% | 19.3% | 11.1
Cn1c(C(=O)N2CCOCC2)cc2c(=O)n3ccccc3nc21 | 28.4% | 5.3% | 13.2% | 18.9%[46.1 µM] | 21.4%[46.1 µM] | -5.4
CCOC(=O)Cc1csc(NC(=O)C2C3C=CC(C3)C2C(=O)O)n1 (configuration not stated) | ? | 0.1% | 13.9% | 7.3%[46.1 µM] | 21.9% | -101.5*
CN(CCC1CCOCC1)C(=O)C1CCC(=O)N(CCc2ccccc2)C1 (configuration not stated) | 0.4% | 0.1% | 4.6% | 14.1% | 4.6% | 4.0
CSc1ccc(/C=N\NC(=O)CNc2ccc(C)cc2)cc1 | 43.4% | 10.3% | 33.4% | -7.6% | 1.3µM* | 9.7
COc1ccccc1N1C(N)=NC(N)=NC12CCCCC2 | 13.1µM* | 14.1% | ? | ? | 5.8% | ?
CN1C[C@]2(CCN3CCCC(C)(C)[C@@H]32)c2ccccc21 | / | / | / | / | / | 17.6
COc1cccc(-c2nc(CS(=O)(=O)CC(=O)N3CCN(c4ccccc4)CC3)c(C)o2)c1 | / | / | / | ? | -19.6%[46.1 µM] | -27.4
O=C1[C@H](Cc2ccccc2)NCC=CC[C@@H](c2ccc(Cl)cc2)N1Cc1ccccc1 | / | 35.2%[8.37 µM] | / | / | / | -24.4
Cc1cc(NC(=O)NC(=O)c2ccccc2NC(=O)CN(C)C)ccc1Oc1ncc(Br)cn1 | / | ? | / | ? | ? | -24.2
CSc1ncc(C(=O)NCc2cccc(Br)c2)c(-c2ccccc2)n1 | / | / | / | / | 2.7%[46.1 µM] | -2.7
Cc1cccc2cc(C(c3nnnn3Cc3ccc4c(c3)OCO4)N3CCCC3)c(=O)[nH]c12 (configuration not stated) | ? | -14.6% | 7.38µM* | 17.7%[46.1 µM] | -2.8% | -9.1
CCOC(=O)C(CC)(CC)C(=O)/C=C/c1cccc(Br)c1 | / | ? | / | ? | ? | -75.4*
CC(=O)Nc1ccc(OCC(=O)c2cc(C)ccc2C)cc1 | 9.28µM* | -12.3% | / | 1.6% | ? | -6.9
O=C(C[C@H]1CC[C@H]2[C@@H](COC[C@@H](O)CN2S(=O)(=O)c2ccc(F)cc2)O1)N[C@@H]1CCN(Cc2ccccc2)C1 | / | / | / | / | / | 44.9
CCOC(=O)CCN1C(=O)[C@@H]2[C@H]3[C@H](O)[C@H](O)CC(=NNC(=O)OCc4ccc(OC)cc4)[C@H]3CC[C@H]2C1=O | / | / | / | 22.5%[14.2 µM] | 0.168µM* | /
COc1ccc(OC)c(NC(=O)CN2C(=O)C3(OCCCO3)c3ccccc32)c1 | 5.22µM* | -16.9% | -27.4% | -0.7% | 3.6% | 27.0
CCCOC(=O)c1ccc(Oc2cn[nH]c2-c2ccc(OCC)cc2O)cc1 | / | ? | 4.65µM* | ? | 7.94µM* | 69.9
CCc1nnc(NC(=O)CSc2nc3c([nH]c4ccccc43)c(=O)n2-c2ccc(OC)cc2)s1 | / | / | / | / | ? | 5.3
